# Results reported in the supplement of paper PMC8728848.
# This is one part of a sample in which the strongest signals are shown more often than they occur.
# B1: BDCA-2 (Homo sapiens), Q8WTT0 (protein)
# chain: MVPEEEPQDREKGLWWFQLKVWSMAVVSILLLSVCFTVSSVVPHNFMYSKTVKRLSKLREYQQYHPSLTCVMEGKDIEDWSCCPTPWTSFQSSCYFISTGMQSWTKSQKNCSVMGADLVVINTREEQDFIIQNLKRNSSYFLGLSDPGGRRHWQWVDQTPYNENVTFWHSGEPNNLDERCAIINFRSSEEWGWNDIHCHVPQKSICKMKKIYI
# Columns and labels:
# Assay in all cases: glycan array binding signal (z-score within array); higher = stronger binding
# Conditions in all cases: glycan notation: IUPAC condensed, linker removed
# [1] = target: Fuc(a1-2)Gal(b1-4)GlcNAc(b1-2)Man(a1-3)[Fuc(a1-2)Gal(b1-4)GlcNAc(b1-2)Man(a1-6)]Man(b1-4)GlcNAc(b1-4)GlcNAc
# Procedure, shortened: (§1)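 The binding signal is a Z-score computed within each array. Data were drawn from 3228 arrays in the Consortium for Functional Glycomics database, restricted to those with a known protein sequence. Scores were averaged over arrays of the same protein sequence at different concentrations or buffers, and over linkers, and negative values can be taken as non-binding.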
# [2] = target: Fuc(a1-2)Gal(b1-4)GlcNAc(b1-2)[Fuc(a1-2)Gal(b1-4)GlcNAc(b1-4)]Man(a1-3)[Fuc(a1-2)Gal(b1-4)GlcNAc(b1-2)Man(a1-6)]Man(b1-4)GlcNAc(b1-4)GlcNAc
# Procedure, shortened: as §1
# [3] = target: Fuc(a1-2)Gal(b1-4)GlcNAc(b1-3)Gal(b1-4)GlcNAc
# Procedure, shortened: as §1
# Fuc(a1-2)[Gal(a1-3)]Gal = target: Fuc(a1-2)[Gal(a1-3)]Gal
# Procedure, shortened: as §1
# [4] = target: Fuc(a1-2)[Gal(a1-3)]Gal(b1-3)GalNAc(b1-3)Gal(a1-4)Gal(b1-4)Glc
# Procedure, shortened: as §1
# [5] = target: Fuc(a1-3)[Gal(b1-4)]GlcNAc
# Procedure, shortened: as §1
# Gal(a1-3)Gal = target: Gal(a1-3)Gal
# Procedure, shortened: as §1
# [6] = target: Gal(a1-4)Gal(b1-4)GlcNAc(b1-2)Man(a1-3)[Gal(a1-4)Gal(b1-4)GlcNAc(b1-2)Man(a1-6)]Man(b1-4)GlcNAc(b1-4)GlcNAc
# Procedure, shortened: as §1
# [7] = target: Gal(b1-3)GlcNAc(b1-2)Man(a1-3)[Gal(b1-3)GlcNAc(b1-2)Man(a1-6)]Man(b1-4)GlcNAc(b1-4)GlcNAc
# Procedure, shortened: as §1
# [8] = target: Gal(b1-3)GlcNAc(b1-3)Gal(b1-3)GlcNAc
# Procedure, shortened: as §1
# [9] = target: Gal(b1-3)GlcNAc(b1-3)Gal(b1-4)GlcNAc(b1-2)Man(a1-3)[Gal(b1-3)GlcNAc(b1-3)Gal(b1-4)GlcNAc(b1-2)Man(a1-6)]Man(b1-4)GlcNAc(b1-4)GlcNAc
# Procedure, shortened: as §1
# [10] = target: Gal(b1-3)[Fuc(a1-4)]GlcNAc
# Procedure, shortened: as §1
# [11] = target: Gal(b1-4)GlcNAc(b1-2)Man(a1-3)Man(b1-4)GlcNAc(b1-4)GlcNAc
# Procedure, shortened: as §1
# [12] = target: Gal(b1-4)GlcNAc(b1-2)Man(a1-3)[Gal(b1-4)GlcNAc(b1-2)Man(a1-6)]Man(b1-4)GlcNAc(b1-4)GlcNAc
# Procedure, shortened: as §1
# [13] = target: Gal(b1-4)GlcNAc(b1-2)Man(a1-3)[Gal(b1-4)GlcNAc(b1-2)Man(a1-6)]Man(b1-4)GlcNAc(b1-4)[Fuc(a1-6)]GlcNAc
# Procedure, shortened: as §1
# [14] = target: Gal(b1-4)GlcNAc(b1-2)Man(a1-3)[Gal(b1-4)GlcNAc(b1-2)Man(a1-6)][GlcNAc(b1-4)]Man(b1-4)GlcNAc(b1-4)[Fuc(a1-6)]GlcNAc
# Procedure, shortened: as §1
# [15] = target: Gal(b1-4)GlcNAc(b1-2)Man(a1-3)[GlcNAc(b1-2)Man(a1-6)]Man(b1-4)GlcNAc(b1-4)GlcNAc
# Procedure, shortened: as §1
# [16] = target: Gal(b1-4)GlcNAc(b1-2)Man(a1-3)[Man(a1-6)]Man(b1-4)GlcNAc(b1-4)GlcNAc
# Procedure, shortened: as §1
# [17] = target: Gal(b1-4)GlcNAc(b1-2)[Gal(b1-4)GlcNAc(b1-4)]Man(a1-3)[GlcNAc(b1-4)][Gal(b1-4)GlcNAc(b1-2)[Gal(b1-4)GlcNAc(b1-6)]Man(a1-6)]Man(b1-4)GlcNAc(b1-4)GlcNAc
# Procedure, shortened: as §1
# [18] = target: Gal(b1-4)GlcNAc(b1-2)[Gal(b1-4)GlcNAc(b1-6)]Man(a1-6)[Gal(b1-4)GlcNAc(b1-2)Man(a1-3)]Man(b1-4)GlcNAc(b1-4)GlcNAc
# Procedure, shortened: as §1
# [19] = target: Gal(b1-4)GlcNAc(b1-2)[Gal(b1-4)GlcNAc(b1-6)]Man(a1-6)[Gal(b1-4)GlcNAc(b1-2)Man(a1-3)]Man(b1-4)GlcNAc(b1-4)[Fuc(a1-6)]GlcNAc
# Procedure, shortened: as §1
# [20] = target: Gal(b1-4)GlcNAc(b1-3)Gal(b1-4)GlcNAc(b1-3)Gal(b1-4)GlcNAc
# Procedure, shortened: as §1
# Gal6S(b1-4)GlcNAc6S = target: Gal6S(b1-4)GlcNAc6S
# Procedure, shortened: as §1
# GalNAc(a1-3)GalNAc = target: GalNAc(a1-3)GalNAc
# Procedure, shortened: as §1
# [21] = target: GalNAc(a1-3)GalNAc(b1-3)Gal(a1-4)Gal(b1-4)GlcNAc
# Procedure, shortened: as §1
# GalNAc(b1-6)GalNAc = target: GalNAc(b1-6)GalNAc
# Procedure, shortened: as §1
# GlcA(b1-3)GlcNAc = target: GlcA(b1-3)GlcNAc
# Procedure, shortened: as §1
# [22] = target: GlcA3S(b1-3)Gal(b1-4)GlcNAc(b1-2)Man
# Procedure, shortened: as §1
# GlcNAc(b1-3)Gal(b1-4)Glc = target: GlcNAc(b1-3)Gal(b1-4)Glc
# Procedure, shortened: as §1
# [23] = target: GlcNAc(b1-3)Gal(b1-4)GlcNAc(b1-3)GalNAc
# Procedure, shortened: as §1
# [24] = target: GlcNAc(b1-4)GlcNAc(b1-4)GlcNAc
# Procedure, shortened: as §1
# [25] = target: Man(a1-3)[Man(a1-6)]Man(a1-6)[Man(a1-2)Man(a1-3)]Man(b1-4)GlcNAc(b1-4)GlcNAc
# Procedure, shortened: as §1
# [26] = target: Man(a1-3)[Man(a1-6)]Man(a1-6)[Man(a1-3)]Man
# Procedure, shortened: as §1
# [27] = target: Man(a1-3)[Man(a1-6)]Man(a1-6)[Man(a1-3)]Man(b1-4)GlcNAc(b1-4)GlcNAc
# Procedure, shortened: as §1
# [28] = target: Man(a1-3)[Man(a1-6)]Man(b1-4)GlcNAc(b1-4)[Fuc(a1-6)]GlcNAc
# Procedure, shortened: as §1
# [29] = target: Neu5Ac(a2-3)Gal(b1-3)GlcNAc(b1-2)Man(a1-3)[Neu5Ac(a2-3)Gal(b1-3)GlcNAc(b1-2)Man(a1-6)]Man(b1-4)GlcNAc(b1-4)GlcNAc
# Procedure, shortened: as §1
# [30] = target: Neu5Ac(a2-3)Gal(b1-3)GlcNAc(b1-3)Gal(b1-3)GlcNAc
# Procedure, shortened: as §1
# [31] = target: Neu5Ac(a2-3)Gal(b1-3)GlcNAc(b1-6)GalNAc
# Procedure, shortened: as §1
# Neu5Ac(a2-6)Gal = target: Neu5Ac(a2-6)Gal
# Procedure, shortened: as §1
# Neu5Ac(a2-6)Gal(b1-4)Glc = target: Neu5Ac(a2-6)Gal(b1-4)Glc
# Procedure, shortened: as §1
# [32] = target: Neu5Ac(a2-6)Gal(b1-4)GlcNAc
# Procedure, shortened: as §1
# [33] = target: Neu5Ac(a2-6)Gal(b1-4)GlcNAc(b1-2)Man(a1-6)[Gal(b1-4)GlcNAc(b1-2)Man(a1-3)]Man(b1-4)GlcNAc(b1-4)GlcNAc
# Procedure, shortened: as §1
# [34] = target: Neu5Ac(a2-6)Gal(b1-4)GlcNAc(b1-3)Gal(b1-4)GlcNAc(b1-3)Gal(b1-4)GlcNAc
# Procedure, shortened: as §1
# [35] = target: Neu5Ac(a2-6)Gal(b1-4)GlcNAc(b1-6)[Gal(b1-3)]GalNAc
# Procedure, shortened: as §1
# Neu5Ac(a2-8)Neu5Ac = target: Neu5Ac(a2-8)Neu5Ac
# Procedure, shortened: as §1
# [36] = target: Neu5Ac(a2-8)Neu5Ac(a2-3)Gal(b1-4)GlcNAc
# Procedure, shortened: as §1
# [37] = target: Neu5Ac(a2-8)Neu5Ac(a2-8)Neu5Ac(a2-8)Neu5Ac(a2-3)[GalNAc(b1-4)]Gal(b1-4)Glc
# Procedure, shortened: as §1
# [38] = target: Neu5Gc(a2-3)Gal(b1-4)GlcNAc(b1-3)Gal(b1-4)GlcNAc(b1-2)Man(a1-3)[Neu5Gc(a2-3)Gal(b1-4)GlcNAc(b1-3)Gal(b1-4)GlcNAc(b1-2)Man(a1-6)]Man(b1-4)GlcNAc(b1-4)GlcNAc
# Procedure, shortened: as §1
# [39] = target: Neu5Gc(a2-8)Neu5Gc(a2-3)Gal(b1-4)GlcNAc
# Procedure, shortened: as §1
binder,measurement,setting,value
B1,glycan array binding signal (z-score),[1],-0.085
same,glycan array binding signal (z-score),[2],-0.163
same,glycan array binding signal (z-score),[3],-0.038
same,glycan array binding signal (z-score),Fuc(a1-2)[Gal(a1-3)]Gal,-0.099
same,glycan array binding signal (z-score),[4],-0.11
same,glycan array binding signal (z-score),[5],-0.224
same,glycan array binding signal (z-score),Gal(a1-3)Gal,-0.284
same,glycan array binding signal (z-score),[6],8.11
same,glycan array binding signal (z-score),[7],7.94
same,glycan array binding signal (z-score),[8],-0.16
same,glycan array binding signal (z-score),[9],-0.163
same,glycan array binding signal (z-score),[10],-0.188
same,glycan array binding signal (z-score),[11],5.76
same,glycan array binding signal (z-score),[12],8.18
same,glycan array binding signal (z-score),[13],3.64
same,glycan array binding signal (z-score),[14],3.96
same,glycan array binding signal (z-score),[15],6.87
same,glycan array binding signal (z-score),[16],3.54
same,glycan array binding signal (z-score),[17],-0.146
same,glycan array binding signal (z-score),[18],6.95
same,glycan array binding signal (z-score),[19],8.21
same,glycan array binding signal (z-score),[20],-0.237
same,glycan array binding signal (z-score),Gal6S(b1-4)GlcNAc6S,-0.168
same,glycan array binding signal (z-score),GalNAc(a1-3)GalNAc,-0.119
same,glycan array binding signal (z-score),[21],-0.114
same,glycan array binding signal (z-score),GalNAc(b1-6)GalNAc,-0.153
same,glycan array binding signal (z-score),GlcA(b1-3)GlcNAc,-0.153
same,glycan array binding signal (z-score),[22],-0.151
same,glycan array binding signal (z-score),GlcNAc(b1-3)Gal(b1-4)Glc,0.173
same,glycan array binding signal (z-score),[23],-0.167
same,glycan array binding signal (z-score),[24],-0.228
same,glycan array binding signal (z-score),[25],-0.087
same,glycan array binding signal (z-score),[26],-0.163
same,glycan array binding signal (z-score),[27],-0.184
same,glycan array binding signal (z-score),[28],-0.173
same,glycan array binding signal (z-score),[29],-0.169
same,glycan array binding signal (z-score),[30],-0.196
same,glycan array binding signal (z-score),[31],-0.169
same,glycan array binding signal (z-score),Neu5Ac(a2-6)Gal,-0.173
same,glycan array binding signal (z-score),Neu5Ac(a2-6)Gal(b1-4)Glc,-0.252
same,glycan array binding signal (z-score),[32],-0.282
same,glycan array binding signal (z-score),[33],11.8
same,glycan array binding signal (z-score),[34],-0.186
same,glycan array binding signal (z-score),[35],-0.164
same,glycan array binding signal (z-score),Neu5Ac(a2-8)Neu5Ac,-0.243
same,glycan array binding signal (z-score),[36],-0.192
same,glycan array binding signal (z-score),[37],-0.318
same,glycan array binding signal (z-score),[38],-0.153
same,glycan array binding signal (z-score),[39],-0.189
